Holding throughout (assay): yeast three-hybrid, YBZ-1, SC-Leu-His + 0.5 mM 3-AT, 4 days
Conditions in all cases: tags: N-Gal4 AD-HA kept; label: inside an RPR1-promoter hybrid RNA with tandem MS2 sites; ssRNA

The target in one test is PUM1 PUF domain R1-NYS (Homo sapiens, UniProt Q14671 828-1176, S863N;R864Y;Q867S). A digest of the protocol:
(§1)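 Repeat regions from input (SC-Leu) and selection (SC-Leu-His + 0.5 mM 3-AT) plates were PCR-amplified and Illumina-sequenced after four days of growth. The cells were strain YBZ-1 with a LexA–MS2 coat fusion and a HIS3 reporter, co-expressing Pumilio-1 PUF domain libraries and matching RNA elements from a centromeric plasmid. The interaction score is the log change in variant frequency from input to selection, taken in log2 with a pseudocount of 1 for absent variants.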

A further test addresses PUM1 PUF domain R1-YFR (Homo sapiens, UniProt Q14671 828-1176, S863Y;R864F;Q867R). A digest of the protocol: as §1
The target of another test is PUM1 PUF domain R3-CRA (Homo sapiens, UniProt Q14671 828-1176, Q939A). A digest of the protocol:
as §1

Another test addresses PUM1 PUF domain R3-SIR (Homo sapiens, UniProt Q14671 828-1176, C935S;R936I;Q939R). A digest of the protocol: as §1
The target in the next test is PUM1 PUF domain R5-TYF (Homo sapiens, UniProt Q14671 828-1176, C1007T;R1008Y;Q1011F). The procedure, abridged:
as §1

A further test addresses T1, PUM1 PUF domain R6-CWI (Homo sapiens, UniProt Q14671 828-1176, N1043C;Y1044W;Q1047I).
T1 sequence: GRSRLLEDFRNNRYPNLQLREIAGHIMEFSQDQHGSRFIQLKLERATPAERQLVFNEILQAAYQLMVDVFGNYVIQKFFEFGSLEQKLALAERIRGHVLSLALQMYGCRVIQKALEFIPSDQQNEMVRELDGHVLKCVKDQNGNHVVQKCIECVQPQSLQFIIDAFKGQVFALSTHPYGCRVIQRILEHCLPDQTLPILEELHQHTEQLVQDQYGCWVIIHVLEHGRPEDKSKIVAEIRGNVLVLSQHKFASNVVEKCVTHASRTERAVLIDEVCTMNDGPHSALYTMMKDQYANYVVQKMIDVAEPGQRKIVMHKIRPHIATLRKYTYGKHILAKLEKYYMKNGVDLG
A digest of the protocol: as §1

The target in the next test is PUM1 PUF domain R5-YNG (Homo sapiens, UniProt Q14671 828-1176, C1007Y;R1008N;Q1011G). The procedure, abridged: as §1
Another test has as its target PUM1 PUF domain R8-IRR (Homo sapiens, UniProt Q14671 828-1176, N1122I;Y1123R;Q1126R). The procedure, abridged: as §1
Another test addresses PUM1 PUF domain R7-RYP (Homo sapiens, UniProt Q14671 828-1176, S1079R;N1080Y;E1083P). A digest of the protocol: as §1
The target of the next test is PUM1 PUF domain R5-RKD (Homo sapiens, UniProt Q14671 828-1176, C1007R;R1008K;Q1011D). The procedure, abridged:
as §1

As to “GGCUAGAACUAGUGGAUCCCCCGGCGCCCGGCGGCUCGAGCCCGGGUAAGUGUAAAUUGUCUGCAUGCCGCCGGGCGCCAUGCCUGCAGGUCGACUCUAGAAAACAUG”, the values for the binding signal with PUM1 PUF domain R1-NYS and with PUM1 PUF domain R1-YFR were 3.41 log2 enrichment (interaction score) and 6.74 log2 enrichment (interaction score), respectively.
For the sequence “GGCUAGAACUAGUGGAUCCCCCGGCGCCCGGCGGCUCGAGCCCGGGUAAGUGUAAGUAGUCUGCAUGCCGCCGGGCGCCAUGCCUGCAGGUCGACUCUAGAAAACAUG”, the values for the binding signal with PUM1 PUF domain R3-CRA and in the test with PUM1 PUF domain R3-SIR were 1.42 log2 enrichment (interaction score) and 2.77 log2 enrichment (interaction score), respectively.
In the case of “GGCUAGAACUAGUGGAUCCCCCGGCGCCCGGCGGCUCGAGCCCGGGUAAGUGUAAUUAGUCUGCAUGCCGCCGGGCGCCAUGCCUGCAGGUCGACUCUAGAAAACAUG”, in the test with PUM1 PUF domain R3-SIR, the binding signal is 1.21 log2 enrichment (interaction score).
In the case of “GGCUAGAACUAGUGGAUCCCCCGGCGCCCGGCGGCUCGAGCCCGGGUAAGUGUUAAUAGUCUGCAUGCCGCCGGGCGCCAUGCCUGCAGGUCGACUCUAGAAAACAUG”, in the test with PUM1 PUF domain R5-TYF, the binding signal was 1.26 log2 enrichment (interaction score).
On to “GGCUAGAACUAGUGGAUCCCCCGGCGCCCGGCGGCUCGAGCCCGGGUAAGUGUAAAUGGUCUGCAUGCCGCCGGGCGCCAUGCCUGCAGGUCGACUCUAGAAAACAUG”, for which the binding signal in the test with PUM1 PUF domain R1-YFR was 2.6 log2 enrichment (interaction score).
Consider “GGCUAGAACUAGUGGAUCCCCCGGCGCCCGGCGGCUCGAGCCCGGGUAAGUGUAAAUAGUCUGCAUGCCGCCGGGCGCCAUGCCUGCAGGUCGACUCUAGAAAACAUG”, for which the binding signal with PUM1 PUF domain R1-NYS was 2.51 log2 enrichment (interaction score); in the test with PUM1 PUF domain R6-CWI, 4.75 log2 enrichment (interaction score); with PUM1 PUF domain R5-YNG, 2.79 log2 enrichment (interaction score); with PUM1 PUF domain R5-TYF it was 2.88 log2 enrichment (interaction score); with PUM1 PUF domain R3-CRA, 2.9 log2 enrichment (interaction score); with PUM1 PUF domain R8-IRR it was 1.39 log2 enrichment (interaction score).
As to “GGCUAGAACUAGUGGAUCCCCCGGCGCCCGGCGGCUCGAGCCCGGGUAAGCGUAAAUAGUCUGCAUGCCGCCGGGCGCCAUGCCUGCAGGUCGACUCUAGAAAACAUG”, the binding signal with PUM1 PUF domain R8-IRR is 2.44 log2 enrichment (interaction score).
On to “GGCUAGAACUAGUGGAUCCCCCGGCGCCCGGCGGCUCGAGCCCGGGUAAGUCUAAAUAGUCUGCAUGCCGCCGGGCGCCAUGCCUGCAGGUCGACUCUAGAAAACAUG”, for which the binding signal with PUM1 PUF domain R7-RYP was 5.27 log2 enrichment (interaction score).
For the sequence “GGCUAGAACUAGUGGAUCCCCCGGCGCCCGGCGGCUCGAGCCCGGGUAAGUGUCAAUAGUCUGCAUGCCGCCGGGCGCCAUGCCUGCAGGUCGACUCUAGAAAACAUG”, in the test with PUM1 PUF domain R5-RKD, the binding signal is 4.06 log2 enrichment (interaction score).
